Laboratory results from PubChem BioAssay (NCI).
About 83,000 compounds went through this panel and 20% of them were active in at least one assay; those are over-represented in the sample as a whole.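 Plates (96-well) were seeded with cells, treated with compound at one concentration, and incubated for 48 hours before percent growth was determined.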 Active and inactive are the calls of the source. The calls were made as follows: active = growth percent below 10; inactive = the rest.

Tests used:
Experiment in all cases: NCI-60 one-dose screen, 48 h (100 = growth as untreated, 0 = no growth, -100 = all killed)
Settings in all cases: 10 µM unless noted
[1] = system: SK-MEL-2 melanoma
[2] = system: EKVX NSCLC
[3] = system: SN12C renal
[4] = system: UO-31 renal
[5] = system: TK-10 renal
[6] = system: ACHN renal
[7] = system: CAKI-1 renal
[8] = system: A498 renal
[9] = system: CCRF-CEM leukemia
[10] = system: MOLT-4 leukemia
[11] = system: SR leukemia
[12] = system: RPMI-8226 leukemia
[13] = system: OVCAR-8 ovarian
[14] = system: OVCAR-5 ovarian
[15] = system: OVCAR-4 ovarian
[16] = system: SK-OV-3 ovarian
[17] = system: IGROV1 ovarian
[18] = system: OVCAR-3 ovarian
[19] = system: HS 578T breast
[20] = system: NCI/ADR-RES ovarian

Measured: growth

CC1(C)[C@@H](O)CC[C@]2(C)[C@H]3CC[C@@H]4[C@H]5[C@H](C(=O)/C=C\c6ccc([N+](=O)[O-])cc6)CC[C@]5(O)CC[C@@]4(C)[C@]3(C)CC[C@@H]12
inactive: [1] 102% | [2] 53.1% | [3] 73.5% | [4] 55.2% | [5] 123% | [6] 45.5% | [7] 27.4% | [8] 48.7% | [9] 12% | [10] 22.9% | [12] 11.7% | [13] 76.8% | [14] 92% | [15] 41.1% | [16] 107% | [17] 56.6% | [18] 43.2% | [19] 59.9% | [20] 64%
active: [11] 1.04%

CS(=O)(=O)c1ccc(-c2nn(-c3ccccc3)cc2/C=N/NC(=O)c2nc(N)n[nH]2)cc1
inactive: [1] 108% | [2] 90.3% | [3] 94.7% | [4] 96.8% | [5] 110% | [6] 93.7% | [7] 96.6% | [8] 101% | [9] 43.7% | [10] 67.1% | [11] 69.7% | [12] 83.3% | [13] 101% | [14] 94.8% | [15] 103% | [16] 112% | [17] 90.8% | [18] 97.1% | [19] 111% | [20] 98.9%

CCN(CC)c1ccc(NC2=C(Cl)C(=O)c3nc(C)ccc3C2=O)cc1
inactive: [1] 84.9% | [3] 64% | [5] 164% | [7] 51.7% | [8] 104% | [14] 108% | [16] 112% | [19] 65.4% | [20] 51.2%
active: [2] -5.94% | [4] -60% | [6] -61.2% | [9] 0.0595% | [10] 0.296% | [11] 7.24% | [12] 2.6% | [13] -12.2% | [15] -97% | [17] -52.2% | [18] -29.6%

CCCn1cnc2c(c1=N)C(c1ccc(OC)cc1)c1sc3c(CC)cccc3c1O2 (stereo not given)
active: [8] -11.5% | [9] 4.77% | [11] 8.89% | [12] -8.82% | [18] 6% | [20] 7.77%
inactive: [1] 40.5% | [2] 46.4% | [3] 29.5% | [4] 33.5% | [5] 74.6% | [6] 35.7% | [7] 32.8% | [10] 14.5% | [13] 26.9% | [14] 41.1% | [15] 71.8% | [16] 42.3% | [17] 31.9% | [19] 18.3%

COc1cccc(O)c1/C=C(/C)c1ccc2c(OC)cccc2[o+]1
inactive: [1] 107% | [2] 96.5% | [3] 99.5% | [4] 79.7% | [5] 140% | [6] 98.9% | [7] 90.3% | [8] 95.7% | [9] 106% | [10] 107% | [11] 87.6% | [12] 109% | [13] 103% | [14] 106% | [15] 103% | [16] 106% | [17] 97% | [18] 116% | [19] 110% | [20] 100%

CC1(C)CC[C@]2(CN)CC[C@]3(C)C(=CC[C@@H]4[C@@]5(C)CCCNC(C)(C)[C@@H]5CC[C@]43C)[C@H]2C1
inactive: [1] 108% | [2] 96% | [3] 99.5% | [4] 89% | [5] 111% | [6] 109% | [7] 93.2% | [8] 98% | [9] 79.4% | [10] 82.8% | [11] 61.7% | [12] 81.3% | [13] 101% | [14] 105% | [15] 103% | [16] 106% | [17] 98.1% | [18] 106% | [19] 108% | [20] 105%

C=C(C=O)[C@@H]1CC[C@]2(C)[C@H](C(=O)C=C3[C@H]4C[C@](C)(C(=O)OC)CC[C@]4(C)CC[C@]32C)[C@@]1(C)CCC#N
active: [1] -22.3% | [4] -91.5% | [6] -12.5% | [7] 7.53% | [10] 0.0515% | [11] -9.31% | [12] -16.5% | [14] -25.7% | [17] 2.58% | [18] -47.2% | [19] -2.47% | [20] -24.3%
inactive: [2] 47.7% | [3] 12.8% | [5] 48.9% | [8] 115% | [9] 10.2% | [13] 13.5% | [15] 20.6% | [16] 102%

COc1ccccc1-n1cc(C#N)c(N)c1C(=O)c1ccc(Br)cc1
inactive: [1] 70.4% | [2] 85.4% | [3] 82.7% | [4] 73% | [5] 111% | [6] 98.9% | [7] 68.8% | [8] 60.6% | [9] 68.3% | [10] 61.4% | [11] 40.3% | [12] 92.4% | [13] 90.7% | [14] 94.4% | [15] 96.8% | [16] 88.7% | [17] 67.8% | [18] 73.3% | [19] 78.4% | [20] 42.6%

CC1(C)CC[C@]2(C(=O)O)CC[C@]3(C)C(=CC[C@@H]4[C@@]5(C)CC/C(=N\OCCC#N)C(C)(C)[C@@H]5CC[C@]43C)[C@@H]2C1
inactive: [1] 93.5% | [2] 70.7% | [3] 86.7% | [4] 61.1% | [5] 51.3% | [6] 100% | [7] 59.7% | [8] 51.3% | [9] 90.1% | [10] 101% | [11] 103% | [12] 97.5% | [13] 109% | [14] 103% | [15] 82.6% | [16] 110% | [17] 85.7% | [18] 110% | [19] 107% | [20] 116%

COc1cc(-c2nc(SCCC(C)C)nc(NNC(=O)c3ccncc3)c2C#N)cc(OC)c1OC
inactive: [1] 101% | [2] 54.7% | [3] 60.4% | [4] 19.3% | [5] 52.8% | [6] 23% | [7] 37.8% | [8] 41.9% | [9] 95.8% | [10] 68.7% | [11] 105% | [12] 100% | [13] 70% | [14] 61% | [15] 90.6% | [16] 31.9% | [18] 73.5% | [20] 74.1%
active: [17] 2.47% | [19] 8.27%

Cn1cc(-c2nc(N)nnc2-c2c[nH]c3ccccc23)c2cc(Br)ccc21
inactive: [1] 19.5% | [2] 45.6% | [3] 27.9% | [4] 33.5% | [5] 88.6% | [6] 38.9% | [7] 25.2% | [11] 26.7% | [12] 12.9% | [13] 33% | [14] 55.1% | [15] 74.1% | [16] 29.7% | [17] 30.5% | [18] 16.9% | [20] 20.2%
active: [8] -12.1% | [9] 7.57% | [10] 8.98% | [19] 2.13%

NC(N)=Nc1ccc(Oc2cccc(Nc3cccc(C(F)(F)F)c3)c2)cn1
active: [2] 2.37% | [3] -13.7% | [9] -9.05% | [10] 0.007% | [11] -46.9% | [12] -41.5% | [18] -66.6%
inactive: [1] 64.8% | [4] 42.8% | [5] 70% | [6] 37.8% | [7] 27.2% | [8] 18.1% | [13] 45.4% | [14] 50.4% | [15] 24.7% | [16] 67.8% | [17] 13.8% | [19] 52.8% | [20] 46.6%

O=C1CCCc2nc(Nc3ccc(S(=O)(=O)Nc4ccc([N+](=O)[O-])cc4)cc3)ncc21
inactive: [1] 111% | [2] 100% | [3] 96.2% | [4] 87.1% | [5] 105% | [6] 104% | [7] 89.9% | [8] 94.7% | [9] 99.8% | [10] 101% | [11] 105% | [12] 100% | [13] 106% | [14] 111% | [15] 107% | [16] 109% | [17] 98% | [18] 98.9% | [19] 98.4% | [20] 105%

Oc1cccc2ccc(-c3nnc(SCc4ccc(O)c5ncccc45)n3-c3ccccc3)nc12
active: [4] -22.8% | [6] 7.49% | [13] 6.56% | [20] 7.68%
inactive: [1] 25.5% | [2] 15.3% | [3] 20% | [5] 14.2% | [7] 18.1% | [8] 31.5% | [9] 11.6% | [10] 12.2% | [11] 31.2% | [12] 15.6% | [14] 47.8% | [15] 16.8% | [16] 12.1% | [17] 11.2% | [18] 28.3% | [19] 18.5%

CCOC(=O)c1c(NC(=O)c2ccccc2C(F)(F)F)sc2c1CCC(=O)C2
inactive: [1] 91.2% | [2] 32.2% | [3] 25.8% | [5] 91.1% | [7] 21.1% | [8] 85.2% | [9] 10.3% | [10] 94.2% | [11] 24.2% | [13] 37.9% | [14] 21% | [15] 16.7% | [16] 99.7% | [17] 29% | [18] 12.4% | [19] 36.3% | [20] 10.7%
active: [4] -1.08% | [6] 6.88% | [12] -6.12%
